“And” between values parts separate entries of the source, which are not always exact repeats. Equal entries are not always repeated. Hit rate of the full screen: of about 340,000 compounds, about 2,100 (0.62%) were called active. Not all results are given here. Results with a measured potency or affinity are listed apart. Values without a mark were called inactive.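 Rule for the calls: active = first-screen hits whose inhibition reached a set limit at any dose in the follow-up dose series; inconclusive = inhibition above the set first-screen limit but never retested; inactive = the rest.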

One may read the inhibition as the drop in the measured response relative to a control, in per cent.

The target of this assay is Rac GTPase-activating protein 1 (Homo sapiens) (UniProt Q9H0H5). As to the kind of experiment: MgcRacGAP GTPase-activating activity inhibitors, confirmation, biochemical, ADP Hunter fluorescence, primary and confirmatory (AID 624330).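 Note: fluorescence reports GDP produced by GAP-driven GTP hydrolysis.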 As to conditions: MgcRacGAP-stimulated Rac1 GTP hydrolysis, at 30 µM, hits give high values, GST-tagged Rac1 F28L mutant substrate.
Sequence of Rac GTPase-activating protein 1 (Homo sapiens) (Q9H0H5 whole entry, looked up): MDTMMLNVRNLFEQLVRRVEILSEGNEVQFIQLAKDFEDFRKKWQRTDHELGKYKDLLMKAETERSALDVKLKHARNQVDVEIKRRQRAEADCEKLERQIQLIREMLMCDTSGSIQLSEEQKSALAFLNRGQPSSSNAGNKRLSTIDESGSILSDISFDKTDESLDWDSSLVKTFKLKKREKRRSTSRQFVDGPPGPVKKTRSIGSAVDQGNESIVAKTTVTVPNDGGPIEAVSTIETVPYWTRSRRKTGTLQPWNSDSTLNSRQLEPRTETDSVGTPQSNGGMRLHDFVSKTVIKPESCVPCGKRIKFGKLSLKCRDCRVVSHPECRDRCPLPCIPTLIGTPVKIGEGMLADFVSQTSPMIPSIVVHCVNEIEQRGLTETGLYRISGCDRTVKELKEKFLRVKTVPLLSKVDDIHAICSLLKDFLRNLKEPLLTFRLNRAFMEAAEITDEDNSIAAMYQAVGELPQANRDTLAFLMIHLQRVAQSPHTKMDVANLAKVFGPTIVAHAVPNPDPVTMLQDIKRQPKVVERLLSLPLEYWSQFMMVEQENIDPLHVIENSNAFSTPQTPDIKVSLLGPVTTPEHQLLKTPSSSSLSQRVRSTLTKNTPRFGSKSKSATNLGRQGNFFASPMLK
Consider `O=S(=O)(c1ccc2ccccc2c1)N1CCNCC1`, for which the inhibition was 11.3%.
Under `COc1ccc(CNC(=O)CN(C(=O)CCC(=O)Nc2ccccn2)c2cccc(C)c2C)cc1` stands 6.1%.
As for `CCc1nnc(NC(=O)CSc2nnc3ncccn23)s1`, the inhibition is 4.86%.
Under `CC(=O)Nc1cccc(NC(=O)CSc2n[nH]c(-c3ccccc3)n2)c1` stands 2.62%; under `O=[N+]([O-])c1ccccc1S(=O)(=O)N1CCCc2ccccc21`, -4.93%; under `COc1ccc(-c2coc3cc(O)ccc3c2=O)cc1`, -1.73%.
With `O=c1cc(O)c2ccc(O)cc2o1`, the inhibition was 11.2%.
The figure for `O=c1c(O)c(-c2ccccc2)oc2cc(O)cc(O)c12` is 9.81%; for `O=c1c(O)c(-c2ccc(O)c(O)c2)oc2cc(O)cc(O)c12` it is 24.2%; for `COc1ccc(-c2oc3cc(O)c(OC)c(O)c3c(=O)c2OC)cc1O` it is 26.4%.
`COc1c(-c2ccc(O)cc2)oc2cc(O)cc(O)c2c1=O`: the inhibition is 8.09%.
The figure for `O=c1c(O)c(-c2cc(O)c(O)c(O)c2)oc2cc(O)cc(O)c12` is -51.5%; for `O=c1c(-c2ccc(F)cc2)coc2cc(O)ccc12` it is 2.56%.
Under `CC1(C)CC(=O)C(N=Nc2ccc3ncsc3c2)=C(O)C1` stands 9.23%; under `Cc1cc(C)c(/C([O-])=C(/C(=S)Nc2ccc(SC(F)F)cc2)[n+]2ccccc2)cc1C`, -14.3%.
The figure for `Cc1cc(C(=O)N2CCCC(N3CCN(c4cccc(Cl)c4)CC3)C2)n(C)n1` (stereo not given) is 9.25%.
On to `O=C(COc1ccccc1)N[C@@H]1c2ccccc2CC[C@@H]1OCc1ccccc1`, for which the inhibition is 3.68%.
Under `CCN(C(=S)NC(=O)c1ccco1)c1cccc2ccccc12` stands 15.5%.
Turning to `N/C(Cc1ccc(Cl)cc1Cl)=N\OC(=O)Cc1cccs1`, the inhibition is 6.38%.
In the case of `O=C(COc1ccc(-c2nnco2)cc1)NC1CCS(=O)(=O)C1` (stereo not given), the inhibition was 2.22%.
Under `Cn1c(SCC(=O)N2CCc3ccccc3C2)nnc1-c1cccs1` stands -0.2%.
The figure for `COc1cc(C=C2C(=O)c3ccccc3C2=O)cc(OC)c1` is 5.79%; for `COc1cc(C=C2C(=O)c3ccccc3C2=O)ccc1O` it is 15.4%.
Under `COc1cc(/C=C2/CCc3ccccc3C2=O)cc(OC)c1OC` stands 4.12%; under `COc1cc(/C=C2\CCc3ccccc3C2=O)cc(OC)c1OC`, 4.54%; under `COc1ccc(/C=C2\CCc3ccccc3C2=O)cc1O`, 12.2%.
In the case of `COc1cccc(/C=C2\CCc3ccccc3C2=O)c1`, the inhibition is 7.06%.
Consider `Cc1nc(NCC(c2ccccc2)N(C)C)c2c(C)c(C)sc2n1` (stereo not given), for which the inhibition was 7.93%.
With `C=CCNC(=O)CN1CCN(Cc2ccc3c(c2)OCO3)CC1`, the inhibition was 6.33%.
Under `O=C(NNc1ccccc1[N+](=O)[O-])NC1CCCCC1` stands 2.65%; under `Cc1ccc(NC(=O)CCn2c(=O)c3cccn3c3ccccc32)cc1C`, 7.75%.
The figure for `CN(CC(=O)Nc1ccccc1N1CCCC1)S(=O)(=O)c1ccc(F)cc1` is 3.64%; for `CCOC(=O)NNC(=O)c1[nH]c2ccc(Br)cc2c1-c1ccccc1` it is 9.63%.
The figure for `O=C(O)c1cccc(Nc2nc(C(F)(F)F)nc3ccccc23)c1` is 2.84%; for `OCCN(CCO)c1ccc(C(c2ccccc2Cl)c2ccc(N(CCO)CCO)cc2Cl)c(Cl)c1` it is 4.93%.
With `OCCN(CCO)c1cc2c3ccccc3ccc2c2ccccc12`, the inhibition is 16%.
Under `CC(Oc1cc2oc(=O)c3c(c2cc1Cl)CCCC3)C(=O)NCCN1CCOCC1` (stereo not given) stands 11.2%.
Under `CCC(C)c1ccc(NC(=S)NCCn2cc(Cl)cn2)cc1` (stereo not given) stands 10.6%.
For `CC(NCc1ccc(S(N)(=O)=O)cc1)C(=O)N1CCc2ccccc21` (stereo not given), the inhibition is 16.2%.
On to `CC1Cc2ccccc2N1C(=S)Nc1ccc(S(N)(=O)=O)cc1` (stereo not given), for which the inhibition is 10.7%.
Under `CCOC(=O)N1CCN(c2c(N3CCN(c4ccc(F)cc4)CC3)c(=O)c2=O)CC1` stands 6.14%.
Under `O=C(CCCn1c(=S)[nH]c2cc3c(cc2c1=O)OCO3)NCCc1ccccc1Cl` stands 9.48%; under `Clc1ccc(Nc2nc(-c3ccncc3)cs2)cc1`, 9.41%; under `Cc1ccc(Nc2nc(-c3ccncc3)cs2)cc1`, 8.27%.
Under `Nc1ccc(C(=O)Nc2ccc(Nc3ccncc3)cc2)cc1` stands 5.48%; under `Nc1ccc(Nc2ccncc2[N+](=O)[O-])cc1`, 8.85%.
For the molecule `CSc1cc(/C=N/O)c(SC)s1`, the inhibition was 3.21%.
The figure for `CCCn1c2ccccc2c2cnn(CC(=O)N3CCN(C4CCCCC4)CC3)c(=O)c21` is 10.4%; for `O=C(O)c1cc([N+](=O)[O-])cc([N+](=O)[O-])c1N1CCN(c2cccc(C(F)(F)F)c2)CC1` it is -6.28%; for `COc1ccc(N(C(=O)COc2ccc(C)cc2)S(=O)(=O)c2ccc(C)cc2)cc1` it is 3.97%.
As for `O=C1/C(=C/c2cccc(F)c2)Oc2cc(O)ccc21`, the inhibition was 6.11%.
The figure for `CC(C)(C)c1ccc(/C=C2\Oc3cc(O)ccc3C2=O)cc1` is 5.28%; for `O=C1/C(=C/c2ccc(Br)cc2)Oc2cc(O)ccc21` it is 7.31%; for `COc1ccc(/C=C2\Oc3cc(OCC(N)=O)ccc3C2=O)cc1OC` it is 10.9%.
The figure for `O=C(COC(=O)CNC(=O)c1ccc(Br)cc1)NCCC1=CCCCC1` is 11.9%; for `Cc1cccc2cc(CN(CC(C)C)S(=O)(=O)c3ccccc3)c(=O)[nH]c12` it is 8.17%.
The figure for `O=c1c2ccccc2c(C=Nc2ccc(Cl)cn2)c(O)n1-c1cc(Cl)ccc1N1CCOCC1` is 12.5%; for `Oc1ccc2c(c1)c1ccccc1c1ncccc21` it is 17.4%.
For the molecule `Brc1cc2[nH]cnc2c2ccccc12`, the inhibition is 8.14%.
The figure for `CCN(CC(=O)Nc1c(F)cccc1F)C(=O)c1cccc(S(=O)(=O)N(C)c2ccccc2)c1` is 2.67%; for `COC(=O)C=CSC(=S)C1CCCC1=N` (stereo not given) it is 6.77%; for `COc1ccccc1-c1cn(-c2ccccc2)c(=S)[nH]1` it is 10.3%.
Turning to `N#CCCn1c(SCC(=O)c2c[nH]c3ccccc23)nc2ccccc21`, the inhibition is 15.1%.
The figure for `Cc1nn(-c2cc(C(F)(F)F)ccc2Cl)c2nc(C(Cl)(Cl)Cl)[nH]c(=O)c12` is 9.52%; for `COc1ccc(C2C3=C(CC(C)(C)CC3=O)Oc3ncn(Cc4ccccc4)c(=N)c32)cc1` (stereo not given) it is 2.61%.
Turning to `COc1cc(/C=C/C(=O)O)ccc1OCc1ccc([N+](=O)[O-])cc1`, the inhibition was 7.48%.
Under `COC(=O)C(=Cc1ccc(OCc2ccc([N+](=O)[O-])cc2)c(OC)c1)C(=O)OC` stands 13.9%.
Under `C/C(N)=C(/C#N)C(=O)CSc1nnc(SCc2ccc(Cl)cc2)s1` stands 2.43% and 2.31%; under `COc1cc(C(=O)NNC(=O)CNC(=O)C2CCCCC2)ccc1OC(C)C`, 0.59%; under `Cc1ccc(S(=O)(=O)N2[C@@H](c3ccc(F)cc3)C(C(=O)O)=C[C@H]2CC2CCCC2)cc1`, 11%.
Under `O=C(CN1C(=O)c2ccccc2C1=O)Nc1ccccc1` stands 1.35%; under `CN(C)c1ccc(NC(=O)CN2C(=O)CC(c3ccccc3)=Nc3ccccc32)cc1`, 30.9%; under `CN(C)c1ccc(NC(=O)CN2CCc3ccccc3C2)cc1`, 14.3%.
Turning to `Cc1ccc(NC(=O)CN2C(=O)c3ccccc3C2=O)cc1`, the inhibition is 10.7%.
The figure for `CN1CC(=O)N(CC(=O)NCc2ccc(F)cc2)c2ccccc2C1=O` is 1.75%; for `CN1CC(=O)N(CC(=O)Nc2ccc(F)cc2)c2ccccc2C1=O` it is -12.2%.
Under `COc1ccc(NC(=O)CCN2C(=O)c3cccc([N+](=O)[O-])c3C2=O)cc1` stands 6.66%.
Under `CCOc1ccc(NC(=O)CCN2C(=O)c3cccc([N+](=O)[O-])c3C2=O)cc1` stands 3.27%; under `COC(=O)Nc1nnc(-c2ccc(OC)cc2)s1`, 16%; under `COc1ccc(C(=O)NNC(=O)COc2ccc(Cl)cc2C)cc1S(=O)(=O)N1CCOCC1`, 6.89%.
For the molecule `O=C(NCCN1CCOCC1)C(Sc1ccccc1)c1ccccc1` (stereo not given), the inhibition is 15.2%.
The figure for `NCCSc1c(-c2ccc(Cl)cc2)[nH]c2ccccc12` is 8.34%; for `O=C(COC(=O)c1c(F)cccc1Cl)NC(=O)Nc1ccc2c(c1)OCCO2` it is 0.21%.
The figure for `CC(=O)NC12CC3CC(C1)CC(C(=O)N1CCN(S(=O)(=O)c4ccccc4[N+](=O)[O-])CC1)(C3)C2` is 9.33%; for `COCCNC(=O)c1cc(-c2ccccc2)nn1Cc1cc(C)no1` it is 2.94%.
Regarding `Cc1c(-c2ccccc2)c(=O)oc2cc(O)ccc12`, the inhibition was 7.91%.
Under `O=c1oc2cc(O)ccc2c2ccccc12` stands 17.2%; under `COc1ccc(F)cc1S(=O)(=O)NCC1CCCO1` (stereo not given), 1.18%; under `O=C(CSc1nc(-c2ccco2)cc(C(F)(F)F)n1)Nc1ccc2c(c1)OCO2`, 4.87%.
Under `Cc1nc(Nc2cccc(O)c2)c2c3c(sc2n1)CCC3` stands 10.2%; under `Cc1ccc(CNc2nc(C)nc3sc4c(c23)CCC4)cc1`, 5.5%.
Under `O=C(c1cccc(S(=O)(=O)N2CCCCCC2)c1)N1CCN(c2ccccc2F)CC1` stands 2.31%.
Take `O=C1CCCN1CCC(=O)N1CCCC(Nc2ccc(F)c(F)c2)C1` (stereo not given): the inhibition was 7.57%.
The figure for `O=C(CCCn1cncn1)N1CCCC(Nc2ccc(F)cc2)C1` (stereo not given) is 5.12%; for `COc1ccccc1OCC(=O)N1CCCC(Nc2ccc(F)c(F)c2)C1` (stereo not given) it is 7.15%.
`CC(C)c1ccc(NC2CCCN(C(=O)CCCn3cncn3)C2)cc1` (stereo not given): the inhibition was 6.88%.
For `O=C1CCCN1CCC(=O)N1CCCC(Nc2ccc(F)cc2)C1` (stereo not given), the inhibition is 7.82%.
The figure for `O=C(CSc1ccccc1)N1CCCC(Nc2ccccc2)C1` (stereo not given) is 8.49%; for `COc1ccccc1OCC(=O)N1CCCC(Nc2ccc(C)c(C)c2)C1` (stereo not given) it is 14.2%; for `COc1ccc(NC2CCCN(C(=O)CSc3ccccn3)C2)cc1OC` (stereo not given) it is 30.4%.

For the origin of these results see PubChem BioAssay AID624330 (Southern Research Specialized Biocontainment Screening …, 2012).
